TCR-CD3 inh: blocks the human TCR-CD3 interaction; TAMRA-labeled TCR probe fluorescence, biochemical; inhibition, % at 9.4 µM; actives 0.37% (n = 360,000); in the data active = inhibition above about 19%;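 note: recombinant mutant TCR 2C K166C tagged with TAMRA read by polarization; 0% = receptor in buffer alone and 100% = receptor with positive control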
LEDGF integ inh: blocks HIV-1 LEDGF/p75-dependent DNA integration; TR-FRET IN-LEDGF/p75 DNA integration, Eu/Cy5; inhibition, % at 3.7 µM; actives 0.64% (n = 370,000);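 active = inhibition above the screen-wide mean plus 3 SD, cut at about 13% in these data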;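 note: signal is the Cy5 over europium emission ratio at 671 and 618 nm; 0% = plate median of compound wells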
UHRF1 MBD2 ctr: blocks human UHRF1 binding to methylated DNA; Q96T88; UHRF1 binding to methylated oligo, TR-FRET; inhibition, % at 4.4 µM; AID 687016; actives 0.75% (n = 370,000); in the data active = inhibition above about 21%;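 note: UHRF1 SRA domain binding a hemimethylated CpG hairpin DNA probe; 0% = median of test compound wells and 100% = reference inhibitor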
MBD2 inh: blocks human MBD2 binding to methylated DNA; Q9UBB5; TR-FRET, MBD2 binding to methylated oligonucleotide; inhibition, % at 4.4 µM; actives 0.31% (n = 370,000); in the data active = inhibition above about 13%
Target sequence (Q9UBB5 whole entry, looked up): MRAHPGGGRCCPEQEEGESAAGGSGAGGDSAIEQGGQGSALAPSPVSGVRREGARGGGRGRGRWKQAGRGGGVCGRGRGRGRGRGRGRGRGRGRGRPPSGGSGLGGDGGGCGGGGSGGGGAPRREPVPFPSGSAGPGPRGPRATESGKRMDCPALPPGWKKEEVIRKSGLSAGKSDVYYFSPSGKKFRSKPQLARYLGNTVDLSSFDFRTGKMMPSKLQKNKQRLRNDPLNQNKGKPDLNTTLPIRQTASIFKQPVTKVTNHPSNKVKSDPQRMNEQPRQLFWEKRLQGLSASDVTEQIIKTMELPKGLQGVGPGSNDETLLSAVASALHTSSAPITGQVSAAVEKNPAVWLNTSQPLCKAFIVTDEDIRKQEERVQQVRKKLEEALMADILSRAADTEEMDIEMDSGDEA
Rin1-Abl PPI inh: blocks binding of human Rin1 to Abl; P00519+Q13671; TR-FRET Rin1/Abl binding, biochemical; inhibition, % at 7.35 µM; actives 0.4% (n = 360,000); AID 588664; in the data active = inhibition above about 5%, passing the limit was not always enough
IN multimer up: counter-screen for LEDGF/p75 integration inhibitors: HIV-1 integrase multimerization activators. shares compounds with LEDGF integ inh. AID 1053131. TR-FRET HIV-1 integrase multimerization, biochemical. actives 17% (n = 2,000). activation, % at 7.7 µM; in the data active = activation above about 8.9%
TRFRET interf: optically interferes with TR-FRET readout in LEDGF counter-screen. TR-FRET optical interference counterscreen, HIV-1 IN multimerization. shares compounds with LEDGF integ inh. 2,000 tested, under 10 active. inhibition, % at 7.7 µM. AID 1053135;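 active = inhibition above the mean over all tested compounds plus 3 SD, which no compound reached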;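 note: 0% = integrase with antibodies and DMSO and 100% = antibodies without integrase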
LEDGF integ conf: confirmation of HIV-1 LEDGF/p75-dependent integration inhibitors; shares compounds with LEDGF integ inh; TR-FRET LEDGF/p75-dependent HIV-1 integration, biochemical; inhibition, % at 3.7 µM; actives 36% (n = 2,000); in the data active = inhibition above about 14%
* marks the source's active call; other numbers are inactive results; nt = not tested or not shown. Compounds with a hit are over-represented: about 2% of the library has one in this group of screens.

SMILES | TCR-CD3 inh | LEDGF integ inh | UHRF1 MBD2 ctr | MBD2 inh | Rin1-Abl PPI inh | IN multimer up | TRFRET interf | LEDGF integ conf
Cn1[nH]c2c(c1=O)[C@H](c1ccc(F)cc1)O[C@H](CCc1ccccc1)C2 | -5 | 1 | -6 | -7 | 4 | nt | nt | nt
Nc1ccc(O)cc1C(=O)OCC(=O)c1ccc(C2CCCCC2)cc1 | 3 | 15* | -2 | 5 | 3 | 0 | 0 | 0
CC(=O)N1CCN(c2ccc(NCc3ccc(-c4ccc(Br)cc4)o3)cc2)CC1 | 2 | 19* | 5 | 1 | -2 | 6 | -30 | -1
CC(C)(C)C(=O)/C=C/Nc1ccccc1O | -1 | 15* | -10 | -19 | -3 | 3 | -10 | 1
Cc1cc(Br)cn2c(Cc3ccsc3)c(-c3ccccc3)nc12 | 10 | -1 | 10 | 6 | 2 | nt | nt | nt
Cc1sc2ncnc(SCC(=O)N3CCCC3=O)c2c1C | -6 | 61* | -2 | -2 | -1 | 1 | -7 | 0
COC(=O)C1=C(C)N(Cc2ccccc2C(F)(F)F)C(=NCc2ccc(OC)cc2)NC1c1ccccc1C(F)(F)F (stereo not drawn) | 8 | 2 | 5 | -5 | nt | nt | nt | nt
COc1ccc(/C=C2\N=C(c3ccc(C)cc3)OC2=O)cc1 | -5 | -4 | 0 | -2 | 0 | nt | nt | nt
CCCN1C(=O)c2n[nH]c(C)c2C1c1ccc2c(c1)OCO2 (stereo not drawn) | -5 | 0 | 0 | -7 | nt | nt | nt | nt
N#Cc1nc(-c2ccccc2F)oc1NCc1ccccc1 | -1 | 14* | 2 | -1 | -1 | 0 | -2 | -4
COC(=O)[C@@]12C[C@@H](CC(=O)N3CCN(C(=O)c4ccco4)CC3)C(=O)N(Cc3cccc4ccccc34)C1=CCC(C)(C)C2 | -3 | 21* | -1 | -1 | nt | 2 | -9 | -7
O=C(O)c1cc(-c2ccco2)nn1-c1cccc(Cl)c1 | 7 | 15* | 28* | 6 | -2 | 1 | -4 | 11
CC(=O)N1CCN(c2ccc(NCc3cccs3)cc2)CC1 | -5 | 22* | 0 | 1 | -4 | 3 | -17 | -3
Cc1cc(O)c(CN(C)C)c2c1C(=O)/C(=C/c1ccco1)O2 | 4 | 26* | 16 | 6 | -1 | 11* | -41 | 24*
COc1cc(N)c2ncccc2c1SC | -4 | 16* | -1 | -15 | -1 | 3 | -17 | 14*
Cc1[nH][nH]c(=O)c1N=Nc1ccccc1Cl | -2 | 0 | -15 | -15 | -1 | nt | nt | nt
CCn1c(SCC(=O)OCc2ccccc2)nnc1-c1ccco1 | 9 | 19* | 3 | 1 | 9 | 0 | -2 | -10
O=C(NN=C(c1ccccc1)c1ccccn1)c1ccccc1 | 3 | 21* | 8 | -3 | 2 | -1 | 2 | -1
OC(c1ccccc1)(c1ccccc1)C1CCN(CCCNc2cccc(OC(F)(F)F)c2)CC1 | nt | -1 | 3 | 3 | nt | nt | nt | nt
CC1OC2CC(=O)OC2C2=C1C(=O)c1c(O)cccc1C2=O (stereo not drawn) | 8 | 19* | 18 | -2 | 3 | -1 | 3 | 41*
COc1cc2[nH]c(Cl)c([N+](=O)[O-])c2cc1OC | -7 | 49* | 9 | -2 | -3 | 3 | -9 | 9
COc1ccc(S(=O)(=O)NCCc2ccc(F)cc2)cc1 | 6 | 2 | -3 | 5 | 3 | nt | nt | nt
COc1cccc(NC(=O)CSc2nnc(-c3ccoc3C)n2-c2ccccc2)c1 | -3 | 29* | -3 | -3 | nt | 2 | -6 | -13
O=C1C=C(Nc2cccc(O)c2)CC(c2ccco2)C1 (stereo not drawn) | 4 | 14* | -2 | -6 | -5 | -1 | 3 | 7
Cc1ccc(-c2csc(NS(=O)(=O)c3cccc(F)c3)n2)o1 | 6 | 16* | 11 | 3 | -1 | 9.0* | -45 | 15*
SMILES | TCR-CD3 inh | LEDGF integ inh | UHRF1 MBD2 ctr | MBD2 inh | Rin1-Abl PPI inh | IN multimer up | TRFRET interf | LEDGF integ conf
COC(=O)C1=C(C)N(C)C(=NCc2cc(OC)c(OC)c(OC)c2)NC1c1ccc(C(F)(F)F)cc1 (stereo not drawn) | -7 | 0 | 1 | 5 | nt | nt | nt | nt
Cc1ccc(-c2cc(C(=O)NN3CCOCC3)c3cc(Br)ccc3n2)o1 | 2 | 0 | -4 | -2 | 1 | nt | nt | nt
NS(=O)(=O)c1ccc(CCNC(=O)COC(=O)C2COc3ccccc3O2)cc1 (stereo not drawn) | -2 | -2 | 1 | 3 | 2 | nt | nt | nt
COC(=O)[C@]12C[C@H](CC(=O)NCCCCc3ccccc3)C(=O)N(CCC3=CCCCC3)C1=C[C@H](C1CCCC1)O[C@@H]2C | nt | 0 | 1 | -3 | nt | nt | nt | nt
Nn1c(SCc2cc([N+](=O)[O-])cc3c2OCOC3)nnc1-c1cccnc1 | 5 | 4 | -1 | 1 | 3 | nt | nt | nt
c1ccc(COc2ccc(-c3cc4nc(NCCN5CCOCC5)ccn4n3)cc2)cc1 | 3 | -2 | -1 | -6 | 7 | nt | nt | nt
Cc1cccn2c(=O)c3cc(C#N)c(=NC(=O)c4ccccc4)n(Cc4ccco4)c3nc12 | 6 | 16* | 6 | 0 | -2 | -3 | 15 | 26*
CC(C)CCN(C(=O)c1csnn1)C(C(=O)NC1CCCCC1)c1ccc(F)cc1 (stereo not drawn) | 10 | 0 | -2 | 1 | 0 | nt | nt | nt
O=C(N=c1ccn(-c2nc3ccccc3nc2NS(=O)(=O)c2ccccc2)cc1)c1cccs1 | 2 | 2 | 0 | 0 | 1 | nt | nt | nt
Cc1ccc(-c2cc(C(=O)O)c3cc(Br)ccc3n2)o1 | 1 | 14* | 9 | 2 | -6 | 16* | -57 | 7
CCOC(=O)c1c(C)[nH]c(C(=O)COC(=O)c2cc(C)oc2C)c1C | 5 | 3 | -2 | 2 | -3 | nt | nt | nt
Cc1ccc(C(=O)OCc2nc3ccsc3c(=O)[nH]2)o1 | 1 | -3 | 0 | 0 | 2 | nt | nt | nt
O=C(Cc1ccc(S(=O)(=O)N2CCOCC2)s1)Nc1cc(C(F)(F)F)cc(C(F)(F)F)c1 | -1 | 4 | 0 | 1 | 2 | nt | nt | nt
CC1(C)Cc2cccc(OC(=O)NCCc3ccc(F)cc3)c2O1 | 5 | 15* | -2 | 0 | nt | 1 | -5 | -11
O=C(COc1ccccc1)NCCSCc1ccccc1Cl | 2 | 4 | -2 | -5 | 2 | nt | nt | nt
NS(=O)(=O)c1cccc(NC(=O)COC(=O)c2ccccc2C(=O)c2ccccc2)c1 | -3 | -2 | -1 | -3 | 2 | nt | nt | nt
COc1cc(OC)cc(C(=O)n2cnnc2N)c1 | 9 | 25* | 1 | -1 | 6 | 0 | -1 | -3
O=C(CSc1nc2ccccc2o1)N/N=C/c1ccc(O)c(O)c1 | 13 | 17* | 4 | -3 | 3 | 62* | -221 | 73*

From PubChem BioAssay
